From PubChem BioAssay
p53null 32C kill: kills p53 null cells at the permissive temperature | 55,000 compounds, 0.62% hits | AID 903 | Potency, µM (titrated, usually from 46.1 µM), for inactives: at the top dose activity change, negative = cytotoxicity, usual class: cytotoxic | H1299-neo p53 null cells, ATP luminescence, 24 h, 32C;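 note: 0% = DMSO only and -100% = full killing by 100 µM tamoxifen; nearly all actives have a fitted effect of over 55% in size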
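H1299-neo, 600 cells/well; overnight 37C; cpd up to 46 uM, 24 h at 32C; ATPlite luminescence after 20 min RT; normalized to DMSO (0%) and tamoxifen 100 uM (100% kill); Hill-fit AC50.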
PMP22 txn: PMP22 gene transcription modulation; S16 Pmp22-F2sN Schwann cells, FLuc/NLuc coincidence luminescence, 24 h; Potency, µM (highest dose often 57.5 µM), inactives show at the top dose activity change, negative = inhibition, actives largely listed as inhibitors; 43,000 compounds, 2% hits; AID 1508649; active = clear falling dose curves in both reporters; inconclusive = both reporters move, but less clearly or upward; inactive = either reporter flat; the % is the NLuc reporter signal; note: % is set by controls: 0 for no effect and ±100 for the full control effect
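qHTS, 1536-well. Cells seeded, compounds added by pin tool, 24 h 37C. Nano-Glo reagent 1 (lysis/FLuc), 10 min RT, read; Stop&Glo, 10 min RT, read NLuc.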
p53null 39C kill: selectivity test: cytotoxicity in p53 null cells, nonpermissive temperature. H1299 p53-null (neo) cells, 39C, ATPlite viability, 24 h. Potency, µM (top dose mostly 46.1 µM), for the others: at the top dose activity, negative = cell killing, actives largely listed as cytotoxic. 55,000 compounds, 0.97% hits. AID 904;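 note: 0% = DMSO only and -100% = full killing by 100 µM tamoxifen; nearly all actives have a fitted effect of over 50% in size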
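H1299 lung cancer cells, p53-null (H1299-neo) or expressing p53 A138V (H1299-p53A138V), were plated overnight at 37C, then exposed to compounds at up to 46 uM for 24 hr at 39C. Viability was read by ATP-based luminescence.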
GALC G270D up: enhancers of human galactocerebrosidase G270D mutant activity in cells; 145M-Twi-hGALC-G270D cells (Twitcher mouse brain line with human GALC G270D), HMU-beta-Gal fluorescence, 48 h; Potency, µM (series often up to 57.5 µM), actives largely listed as activators; 45,000 compounds, 0.1% hits; P54803; note: 0% is about no effect; nearly all actives have a fitted effect of over 65% in size
Target sequence (P54803 whole entry G286D): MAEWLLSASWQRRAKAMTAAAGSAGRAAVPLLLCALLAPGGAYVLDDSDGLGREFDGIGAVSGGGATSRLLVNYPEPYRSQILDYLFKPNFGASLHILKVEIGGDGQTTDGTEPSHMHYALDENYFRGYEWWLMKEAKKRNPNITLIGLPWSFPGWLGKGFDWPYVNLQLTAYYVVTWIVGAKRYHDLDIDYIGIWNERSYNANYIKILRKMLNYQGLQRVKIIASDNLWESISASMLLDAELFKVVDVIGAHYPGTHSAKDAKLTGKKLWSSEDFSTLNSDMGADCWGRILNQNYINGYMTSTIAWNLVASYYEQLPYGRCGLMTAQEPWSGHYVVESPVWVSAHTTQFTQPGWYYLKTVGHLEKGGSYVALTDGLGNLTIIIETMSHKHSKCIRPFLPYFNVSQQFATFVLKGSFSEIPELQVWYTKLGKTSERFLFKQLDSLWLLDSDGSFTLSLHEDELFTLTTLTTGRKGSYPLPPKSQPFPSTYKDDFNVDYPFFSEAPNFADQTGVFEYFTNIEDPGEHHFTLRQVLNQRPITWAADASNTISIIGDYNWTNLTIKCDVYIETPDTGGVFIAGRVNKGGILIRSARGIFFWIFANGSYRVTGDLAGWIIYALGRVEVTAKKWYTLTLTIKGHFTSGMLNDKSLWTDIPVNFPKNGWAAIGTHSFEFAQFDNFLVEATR
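Live 145M-Twi cells (Twitcher mouse brain-derived, GALC-null) stably expressing human GALC-G270D, with a wild-type GALC line, were compound-treated. Residual GALC activity was then read as fluorescence from 0.1 mM final HMU-β-gal at pH 5.2; higher signal means activation.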
S16 viability: S16 Schwann cell cytotoxicity; 43,000 compounds, 0.48% hits; AID 1508642; Potency, µM (doses to about 57.5 µM), without a hit: at the top dose activity change, negative = cytotoxicity, usual class: cytotoxic; S16 Pmp22-F2sN Schwann cells viability, CellTiter-Glo, 24 h; note: % is set by controls: 0 for no effect and ±100 for the full control effect; nearly all actives have a fitted effect of over 65% in size
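Used to flag compounds lowering reporter output through toxicity, this quantitative HTS measures ATP-based CellTiter-Glo luminescence in S16 Pmp22-F2sN Schwann cells after 24 h compound exposure at 37C.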
mTORC1 inh: inhibitors of mTORC1 signaling in Tsc2-/- p53-/- MEF cells | AID 493208 | 44,000 compounds, 0.78% hits | Potency, µM (series often up to 38.3 µM), without a hit: at the top dose activity change, negative = inhibition, hits mostly inhibitors | Tsc2-/- p53-/- MEF, phospho-rpS6 immunofluorescence/PI, 24 h;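 note: plate controls were DMSO for no effect and rapamycin for full effect; nearly all actives have a fitted effect of over 50% in size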
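Plate MEFs (Tsc2-/-, p53-/-, empty vector) in DMEM/10% FBS; after 24 h add compound, incubate 24 h at 37 degree Celsius; fix in PFA/TX-100, block, stain phospho-rpS6 and 10 uM PI; scan at 488 nm; report % positive cells.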
An asterisk follows results filed as active; i = inactive; u = inconclusive; x = no result shown; [ ] = remark or other dose. Shown are actives, neighbours in structure and some others; about 3% of the full set was active somewhere. Unless noted, calls come from the whole dose curve; as a rule, active = well fitted curve in the direction sought with a large enough effect; inconclusive = small, poorly fitted or top-dose-only effect, or another doubt; inactive = no such curve, though single readings can be large; an effect the other way counts as inactive or inconclusive. Potency is the fitted concentration of half-maximal effect.

SMILES	p53null 32C kill	PMP22 txn	p53null 39C kill	GALC G270D up	S16 viability	mTORC1 inh
Cc1ccc(CSc2nc3cccnc3n2Cc2ccc(C(=O)NC3CCCCC3)cc2)cc1	12.6µM*	u	11.2µM*	i	-2.7%	-7.5%
COc1ccc(C2c3c(-c4ccccc4O)n[nH]c3C(=O)N2Cc2ccco2)cc1 (stereo not drawn)	27.5%	-24.2%	23.8%	i	-5.2%	-5.2%
COc1cc(Cl)c(NS(=O)(=O)c2ccc(-c3cnc(C4CC4)o3)cc2)c(OC)c1	-4.6%	2.99µM*	u	i	1.26µM*	-29.3%
COc1ccc(NC(=O)CCS(=O)(=O)c2cc3c(cc2C)NC(=O)CO3)cc1Cl	19.6%	4.1%	-25.9%	i	-2.3%	0.0%
Cc1ccc([N+](=O)[O-])cc1NC(=O)CN(c1ccccc1)S(=O)(=O)N(C)C	-5.3%	-11.0%	6.5%	i	24.1%	-3.8%
O=C(Nc1cccc(Cl)c1)c1cnc[nH]1	-5.6%[9.22 µM]	6.6%	-26.0%	i	12.0%	15.8%
CC1CCn2c(nc3cc(C(=O)NCCc4ccccc4)ccc32)C1 (stereo not drawn)	12.6µM*	24.7%	25.1µM*	i	13.4%	2.2%
Fc1ccc(Nc2nc3nonc3nc2Nc2cccc(C(F)(F)F)c2)cc1	u	7.27µM*	5.62µM*	i	8.91µM*	u
Cc1cc(S(=O)(=O)Nc2ccc(O)c(Sc3nc4ccccc4s3)c2)ccc1Cl	46.4%	u	-3.8%	i	u	-7.4%
Cc1ccccc1N1CC(c2nc3ccccc3n2CCC2CCCCC2)CC1=O (stereo not drawn)	-9.5%	u	-2.6%	i	-16.5%	1.4%
O=C(CSc1ccc(-c2ccco2)nn1)NCc1ccc(Cl)cc1	-4.8%	x	x	x	x	x
COc1ccc(-c2[nH]nc3nc(-c4cc(OC)c(OC)c(OC)c4)cc(C(=O)O)c23)cc1	-5.9%	11.3%	4.6%	i	5.3%	16.5µM*
CC(C)NC(=O)Cn1c(=O)nc(-c2ccccc2F)c2cc(Cl)ccc21	-9.9%	-6.3%	-19.3%	i	4.5%	0.0%
CCc1cc(C(=O)N2CCN(c3ccccc3)CC2)no1	3.0%	2.2%	14.7%	i	-5.9%	-0.1%
Cc1ccc(C(=O)Nc2nc3ccc(S(C)(=O)=O)cc3s2)o1	12.6µM*	x	10µM*	x	x	x
CCOc1cc(C(c2c(C)[nH]n(-c3ccccc3)c2=O)c2c(C)[nH]n(-c3ccccc3)c2=O)ccc1O	3.8%	9.46µM*	-12.3%	i	-3.3%	6.8%
COc1ccccc1NC(=O)C1=C(C)Nc2nc(SCc3cc(C)ccc3C)nn2C1c1ccccc1 (stereo not drawn)	-8.1%	16.8µM*	7.8%	i	10µM*	-2.7%
CC(=O)c1cccc(NS(=O)(=O)c2ccc3[nH]c4c(c3c2)CCCCC4)c1	31.9%	u	u	i	u	u
COc1ccc(NC(=O)CSc2nc(-c3cccs3)cc(C(F)(F)F)n2)cc1OC	-28.0%	4.22µM*	17.4%	i	u	-13.9%
Cc1nn(-c2ccccc2Cl)c(Cl)c1/C=N/Nc1cccc(C(=O)O)c1	10µM*	x	14.1µM*	x	x	x
CCN1CCOC(=O)C1CC(=O)Nc1cc(C)cc(C)c1 (stereo not drawn)	x	u	x	i	u	10.4µM*
CCc1ccccc1NS(=O)(=O)c1ccc2oc(=O)c3ncn(C)c3c2c1	-8.9%	x	10.8%	x	x	1.4%
Cc1cccc(NC(=O)c2cc3c(=O)n4cccc(C)c4nc3s2)c1C	28.6%	u	-8.1%	i	-6.5%	u
Cc1ccc(Nc2cc(C)c(C#N)c3nc4ccccc4n23)c(C)c1	1.3%	u	-6.6%	i	20.2%	-11.6%
Clc1ccc(-c2cn3cc(Cc4ccccc4)sc3n2)cc1	u	9.7%	15.8µM*	i	23.3%	-3.7%
